Data reported in PubChem BioAssay AID2058 (Sanford-Burnham Center for Chemical Genomics, 2009).
Hit rate of the full screen: of about 290,000 compounds, about 150 (0.052%) were called active. What follows is part of a selection rich in actives, with near analogues and random picks from the rest. Measured potencies and affinities stand elsewhere. Unmarked numbers belong to inactive results.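 Rule for the calls: active = inhibition of at least 50% with at least 30 cells and total cytoplasm GFP at most 10,000,000; inconclusive = under 30 cells or total GFP of 10,000,000 plus; inactive = the rest.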

target: G-protein coupled receptor 35 (Homo sapiens) (UniProt Q9HC97); assay: GPR35 antagonists blocking zaprinast-driven arrestin recruitment, primary screen, imaging, U2OS, beta-arrestin-GFP, zaprinast agonist (AID 2058); conditions: U2OS GPR35 beta-arrestin-GFP translocation imaging, zaprinast antagonism; at 10 µM; stronger effect = higher value
Sequence (Q9HC97 whole entry, looked up): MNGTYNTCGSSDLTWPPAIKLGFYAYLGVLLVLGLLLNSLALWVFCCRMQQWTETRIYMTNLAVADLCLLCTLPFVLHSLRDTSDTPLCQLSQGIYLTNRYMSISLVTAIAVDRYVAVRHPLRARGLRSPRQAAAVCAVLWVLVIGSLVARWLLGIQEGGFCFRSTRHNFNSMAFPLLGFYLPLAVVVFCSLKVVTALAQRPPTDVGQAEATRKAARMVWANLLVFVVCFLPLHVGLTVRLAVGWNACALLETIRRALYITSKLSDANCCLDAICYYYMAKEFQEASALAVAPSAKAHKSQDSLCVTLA

SMILES	inhibition
Cc1cc(SCC(=O)N/N=C/c2ccc(C(=O)O)cc2)nc2ccccc12	1.1%
Cn1ccc(=Nc2ccc(NC(=O)c3ccc(N=c4ccn(C)c5ccc([N+](=O)[O-])cc45)cc3)cc2)cc1	53.5% (active)
COC(=O)c1cc(NC(=O)c2ccccc2)c(=O)oc1C	-9.4%
O=C(Nc1nc2ccc3ccccc3c2s1)c1ccc(N2CCCCC2)c([N+](=O)[O-])c1	5.5%
Cc1cc(-c2nn(-c3ccccc3F)cc2CN2CCCC(CO)C2)c(C)s1 (stereo not given)	19.6%
O=C(NCCN1CCOCC1)c1c[nH]c2ccc(S(=O)(=O)N3CCOCC3)cc2c1=O	3%
COc1cccc(CNS(=O)(=O)c2ccc3c(c2)N(C(C)=O)CCO3)c1	-10.2%
O=C(Nc1ccc(Cl)c(S(=O)(=O)N2CCOCC2)c1)c1ccccc1-c1ccc(C(F)(F)F)cc1	-5.3%
C=CCn1c(SCC(=O)Nc2ccc(Cl)cn2)nnc1C1CC1	-2.5%
COC(=O)c1ccc(Cn2nc(C)c(Br)c2C)cc1	4%
COc1ccc2c(c1)NC(c1cc(Cl)cc(Cl)c1O)c1cccn1-2 (stereo not given)	12.6%
CN1C(=S)N(c2cccnc2)C(=O)/C1=C\c1ccc(N(C)C)cc1	15.6%
CC(C)N(CCc1ccncc1)C(=S)Nc1ccc(F)c(Cl)c1	4.6%
COC(=O)c1cc(-c2ccc(Cl)cc2)n[nH]1	10.8%
Cc1c(C(=O)Nc2cccc(N(C)S(C)(=O)=O)c2)cccc1[N+](=O)[O-]	-4.4%
C[C@H](NC(=O)c1nc[nH]c1C(=O)N[C@H](C)c1ccccc1)C(=O)OC(C)(C)C	5.8%
O=C(Nc1ccccc1F)C1CCCN(S(=O)(=O)c2ccc(-n3cnnn3)cc2)C1 (stereo not given)	7.9%
Cc1ccc(Cn2ncc(Cl)c(Cl)c2=O)cc1	33.1%
CN(C(=O)c1ccc2ccccc2c1)c1ccccn1	13.4%
COc1ccc(C2=NOC(C(=O)Nc3cccc(O)c3)C2)cc1 (stereo not given)	-13.8%
COc1ccccc1NC(=O)N1CCN(Cc2ccc3c(c2)OCO3)CC1	-7.3%
Cc1ccc(-c2cccc(C(=O)NCCc3ccccc3)n2)c2ccccc12	-3.7%
CN1CCc2nc(NC(=O)c3cccc(OC(F)F)c3)sc2C1	4.4%

SMILES	inhibition
COc1ccc(Cc2nnc(SCC(=O)NC3CCCCC3)n2C)cc1	9.8%
COC(=O)c1cnn(-c2ccc(F)cc2F)c1/C=N/NC(N)=S	17.4%
N#CC(C#N)=C1C=C2C=C(N3CCCCC3)CCC2CC1 (stereo not given)	11.2%
Cc1ccc(Cn2ncc3c(N4CCN(c5ccc(C)cc5)CC4)ncnc32)cc1	1.6%
NS(=O)(=O)c1ccc(CCNC(=O)CCCOc2ccccc2)cc1	3.9%
CC(C)c1ccc[n+](-c2nc([O-])sc2C=O)c1	-8.7%
COC(=O)c1sc(N2C(=O)C(O)=C(C(=O)c3ccc(C)o3)C2c2ccc([N+](=O)[O-])cc2)nc1C (stereo not given)	-3.4%
N#C/C(=C\c1ccccc1OCC(=O)O)c1nc2ccccc2[nH]1	-0.8%
CCc1nnc(NS(=O)(=O)c2ccc(NC(=S)NC(=O)/C=C/c3ccccc3)cc2)s1	-2.9%
NC(=O)c1cc2cc([N+](=O)[O-])ccc2oc1=O	-20%
COc1ccc(C(=O)Nc2ccc(Cl)cc2C(=O)NCc2ccco2)cc1	14%
COCCCNC(=S)N(CCCN(C)C)Cc1cc2cc3c(cc2[nH]c1=O)OCCO3	-7.4%
O=C1Oc2ccccc2C(=O)/C1=C/N1CCN(c2ccccc2F)CC1	-6.9%
O=C1C=CC(=O)N1Cc1ccccc1	4.8%
Cc1c(C(=O)Nc2ccc(Cc3ccncc3)cc2)cccc1[N+](=O)[O-]	-1.8%
CC(C)S(=O)(=O)C1=NSC2=NC(=O)/C(=C\c3ccc(-c4cccc(C(=O)O)c4)o3)C(=N)N21	-1.8%
Cc1cc(/C=C(\C#N)c2nc3ccccc3[nH]2)c(C)n1C	-1.1%
N#C/C(=C\c1ccc(N2CCOCC2)o1)c1nc2ccccc2[nH]1	26.1%
O=C(COc1ccc(Cl)cc1Cl)NCCSc1ccc(Cl)cc1	-14.2%
CCOC(=O)N1CCN(C(=O)COC(=O)c2ccc(O)cc2O)CC1	-5.5%
Cc1ccccc1Nc1nnc(SCC(=O)NCc2cccs2)s1	0%
Nc1ccc(S(=O)(=O)NC(Cc2ccccc2)C(=O)O)cc1 (stereo not given)	-10.2%
CCCOC(=O)c1ccc(Nc2cc(C)nc3ncnn23)cc1	11.5%

SMILES	inhibition
C=CCC(O)(CC=C)CNC(=O)C1CCC(=O)N(CCCc2ccccc2)C1 (stereo not given)	1.6%
O=C1CCCN2N=C(SCC(=O)Nc3ccccc3C(F)(F)F)SC2=N1	1.9%
CN1CC=C2C(C#N)=C(N)C(C#N)(C#N)C(Cc3ccccc3)C2C1 (stereo not given)	53.4% (active)
CC1=C(C(=O)OCc2ccccc2)C(c2ccccc2Cl)NC(=O)N1CCCCCC(=O)O (stereo not given)	0.1%
FC(F)(F)c1cnc(-c2cnc3c(-c4ccc(Cl)cc4)cnn3c2)c(Cl)c1	2.1%
CC(=O)N1CCc2[nH]c3ccccc3c2C1	4.9%
Cc1ccc(OCC(=O)N2CCN(C(=O)c3ccncc3)CC2)cc1	-6.5%
O=C(/C=C/c1ccccc1)NC(NC(=S)Nc1ccc(Cl)cc1Cl)C(Cl)(Cl)Cl (stereo not given)	76.2% (active)
CCOCC(O)CS(=O)(=O)c1ccccn1 (stereo not given)	-4.6%
O=c1c(Cl)c(Cl)cnn1Cc1ccc(F)cc1	49.1%
O=C1CN(C(=O)N[C@@H](Cc2ccccc2)C(=O)N[C@@H](Cc2ccccc2)C(=O)O)c2ccccc2N1	6.4%
CCn1c(Oc2ccc(F)cc2)nc2c1c(=O)n(C)c(=O)n2C	5.5%
Oc1ccc(-c2sc(Nc3ccccc3)n[n+]2-c2ccc(F)cc2)cc1	10.2%
Cc1cc(-c2nn(-c3ccccc3F)cc2CN(C)CC(O)CO)c(C)s1 (stereo not given)	103% (active)
O=S(=O)(Nc1nc2ccccc2s1)c1cc(F)ccc1F	-10.3%
COc1ccc(C2c3c(ccc4ccccc34)Oc3ncn4nc(CO/N=C/c5ccccc5)nc4c32)cc1 (stereo not given)	-1.8%
CC1(C)Cc2ccccc2/C(=C/C(=O)N2CCCCCC2)N1	7.4%
N#C/C(=C/c1ccc(N2CCCCCC2)o1)c1ccc(Cl)cc1	87.6% (active)
N#CC1=C(N)C(C#N)(C#N)C(c2cccnc2)C2CN(C(=O)OCc3ccccc3)CC=C12 (stereo not given)	8.1%
O=C(CCCN1C(=O)/C(=C\c2ccccc2)SC1=S)Nc1ccc(O)cc1	23.5%
CCCCC1=CC2=CC(=O)C(C)(OC(=O)CC)C(=O)C2=CN1C(CO)CO (stereo not given)	-6.6%
CC(/C=C1\SC(=O)N(CC(=O)Nc2ccc(O)cc2)C1=O)=C\c1ccccc1	-6.3%
CCc1ccc2[nH]c(=O)c(CN(CCN3CCOCC3)C(=O)Nc3ccccc3F)cc2c1	8.5%

SMILES	inhibition
O=C(CCCN1C(=O)/C(=C\c2ccccc2)SC1=S)Nc1ccc(O)cc1C(=O)O	-10%
Cc1ccc(N/C(N)=N/c2nc(CSc3ccccn3)cc(=O)[nH]2)c(C)c1	2.7%
COc1ccc(NC(=S)N(CCN2CCOCC2)Cc2cc3cc4c(cc3[nH]c2=O)OCCO4)cc1	98.1% (active)
Cc1ccc(-c2nnc(N3CC(C)OC(C)C3)c3ccccc23)cc1 (stereo not given)	13.6%
CCN1CC=C2C(C#N)=C(N)C(C#N)(C#N)[C@H](c3ccoc3)[C@H]2C1	67.4% (active)
O=C(N/N=C/c1cccs1)[C@H]1C[C@@H]1c1ccccc1	9.8%
Cc1nn(C(C)C(=O)NCCc2ccco2)c(=O)c2nn(-c3ccccc3)c(C)c12 (stereo not given)	-4%
O=C(CCn1cccn1)Nc1ccc2c(c1)OCCO2	18.7%
O=C(CCN1C(=O)c2ccncc2C1=O)Nc1ccc(F)cc1	3.7%
COC(=O)c1sc(N2C(=O)C(O)=C(C(=O)c3ccc(C)o3)C2c2ccc(F)cc2)nc1C (stereo not given)	100% (active)
NC1=NC(=O)C2(COC(c3cccnc3)OC2)S1 (stereo not given)	-12.6%
O=C(NCc1ccco1)C(=O)NCC1OCCCN1S(=O)(=O)c1ccc(Cl)cc1 (stereo not given)	-6.3%
O=C(CCCN1C(=O)/C(=C/c2cccs2)SC1=S)Nc1ccc(O)c(C(=O)O)c1	99.6% (active)
COc1cccc(CN2CCN(Cc3cccc4nonc34)CC2CCO)c1 (stereo not given)	8.1%
COc1ccc(C(=O)/C=C/C(=O)N(CC(=O)NC2CCCCC2)Cc2ccccc2)c(O)c1	-0.1%
COc1ccc(C)cc1Nc1n[n+](-c2ccccc2)c(-c2ccc(C(=O)O)cc2)s1	7.9%
CCCN1C=CC(=CC=C(C#N)C#N)C=C1	59.2% (active)
CCN(CC(=O)NC1CCS(=O)(=O)C1)c1nc(-c2ccccc2)nc2ccccc12 (stereo not given)	1.8%
CCC(C)[C@H](NC(=O)N1CCn2c1nc1ccccc12)C(=O)NCC1CCCO1 (stereo not given in full)	-10.9%
O=S(=O)(Nc1ccc(N=Nc2ccc(O)c3ccccc23)cc1)c1ccccc1	70.3% (active)
N#C/C(=C/c1ccc(N2CCCCC2)cc1)c1cccc(F)c1	11.7%
